# Measured values reported in PubChem BioAssay (NCI).
# About 83,000 compounds went through this panel and 20% of them were active in at least one assay; those are over-represented in the sample as a whole.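 Cell lines were cultured in 96-well plates, exposed to a single compound concentration, and assessed for percent growth 48 hours later.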 Unmarked numbers belong to inactive results. The source made the active and inactive calls. Rule for the calls: active = growth percent below 10; inactive = the rest.
# How the values were obtained:
# Assay in all cases: NCI-60 one-dose screen, 48 h (100 = growth as untreated, 0 = no growth, -100 = all killed)
# Details in all cases: 10 µM unless noted
# SR leukemia = test system: SR leukemia
# RPMI-8226 leukemia = test system: RPMI-8226 leukemia
# OVCAR-8 ovarian = test system: OVCAR-8 ovarian
# OVCAR-5 ovarian = test system: OVCAR-5 ovarian
# OVCAR-4 ovarian = test system: OVCAR-4 ovarian
# SK-OV-3 ovarian = test system: SK-OV-3 ovarian
# IGROV1 ovarian = test system: IGROV1 ovarian
# OVCAR-3 ovarian = test system: OVCAR-3 ovarian
# HS 578T breast = test system: HS 578T breast
# NCI/ADR-RES ovarian = test system: NCI/ADR-RES ovarian
# T-47D breast = test system: T-47D breast
# BT-549 breast = test system: BT-549 breast
# MDA-MB-435 melanoma = test system: MDA-MB-435 melanoma
# SW-620 colon = test system: SW-620 colon
# MCF7 breast = test system: MCF7 breast
# HCT-116 colon = test system: HCT-116 colon
# HCC-2998 colon = test system: HCC-2998 colon
# KM12 colon = test system: KM12 colon
SMILES,growth (SR leukemia),growth (RPMI-8226 leukemia),growth (OVCAR-8 ovarian),growth (OVCAR-5 ovarian),growth (OVCAR-4 ovarian),growth (SK-OV-3 ovarian),growth (IGROV1 ovarian),growth (OVCAR-3 ovarian),growth (HS 578T breast),growth (NCI/ADR-RES ovarian),growth (T-47D breast),growth (BT-549 breast),growth (MDA-MB-435 melanoma),growth (SW-620 colon),growth (MCF7 breast),growth (HCT-116 colon),growth (HCC-2998 colon),growth (KM12 colon)
CCOC(=O)CSc1nnc(-c2cc3c([nH]c4ccccc43)c(-c3cccc(O)c3)n2)n1-c1ccc(C)cc1,13.7%,76.1%,16.7%,96.4%,72.6%,105%,28.3%,31.1%,58.7%,89.9%,-5.32% (active),101%,16.4%,67.1%,35.3%,50%,83.7%,76.3%
O=S(=O)(Nc1cccc2cc(OS(=O)(=O)c3ccccc3)ccc12)c1ccccc1,25.5%,62.1%,75.2%,91%,71.3%,61.8%,72.5%,66.1%,57.3%,46.2%,45.5%,45.4%,-13.8% (active),29.5%,36.8%,25.4%,96.4%,36.3%
COc1ccc2c(c1)OC(N)=C(C#N)C2c1ccc(F)c(F)c1 (stereo unspecified),12.2%,7.58% (active),33.9%,51.6%,73.6%,29%,53.5%,15.6%,35.7%,17.9%,46.8%,48.3%,-18.6% (active),21.3%,18.8%,24.2%,49.7%,28.6%
O=[N+]([O-])c1ccc(NS(=O)(=O)c2ccccc2)c2ccccc12,51.6%,11.7%,63.1%,84.4%,40.6%,34.7%,30.2%,25.5%,48%,51%,32%,37.2%,36.8%,49.6%,42.3%,44.6%,36.7%,40.1%
C=C1C(=O)O[C@H]2[C@H]1CC/C(COC(=O)c1ccccc1)=C\CC[C@@]1(C)O[C@@H]21,-14.1% (active),-36.4% (active),-34.3% (active),2.5% (active),5.21% (active),95.4%,-24.9% (active),-44.5% (active),44%,36.2%,-18.7% (active),-13.7% (active),-3.73% (active),-55.4% (active),-30.7% (active),-86.6% (active),83.9%,65.6%
O=C(CSc1nnc(-c2ccc(Cl)cc2)o1)Nc1ccc(C(=O)/C=C/c2ccccc2)cc1,60.4%,68.7%,97.3%,106%,101%,117%,95.7%,108%,101%,88.1%,107%,99.8%,91.4%,101%,53.1%,65.7%,106%,100%
CN(C)c1ccc2cc(-c3nc4ccccc4s3)c(N)nc2c1,20.9%,10.6%,67.8%,121%,78.3%,50.9%,63.6%,11.9%,91.9%,34.3%,48.5%,61.8%,5.06% (active),43.6%,19.7%,43.8%,77.6%,26.9%
Cc1c(F)cccc1NC(=O)c1sc2nc3c(cc2c1N)CCCCC3,16.8%,35.3%,80.3%,90.1%,75.6%,66.2%,53.7%,34.6%,54.3%,43.9%,63.6%,73.6%,9.59% (active),25%,14.8%,49.8%,75.8%,34.8%
CCCCOc1nc2ccc(Cl)cc2cc1/C=C/C(=O)/C=C/c1ccc(Cl)cc1,20.3%,0.229% (active),70.2%,107%,91.5%,92.5%,45.8%,51.1%,76.8%,100%,53.8%,36.3%,2.31% (active),42.5%,23%,-29.1% (active),60.4%,51.6%
Cc1ccc(=O)n(-c2ccc(Br)cc2F)c1,108%,101%,99%,105%,97.3%,90.4%,97.6%,109%,100%,104%,93.7%,94.5%,100%,103%,92.6%,105%,106%,103%
O=C(Cn1c2ccccc2c2ccncc21)N/N=C\c1ccc2ccccc2c1,33.5%,-1.73% (active),14.2%,75.2%,-11% (active),36%,43.1%,-37.1% (active),38.2%,27.2%,35%,52.5%,24.5%,26.4%,11.7%,-41.7% (active),74.5%,36%
c1ccc(CNCCN(CCNCc2ccccn2)Cc2ccc3ccccc3c2)nc1,2.45% (active),10.6%,11.1%,0.822% (active),0.169% (active),-26% (active),7.31% (active),1.32% (active),41.3%,-13% (active),-4.67% (active),30.3%,11.4%,13%,3.36% (active),-9.29% (active),-18.3% (active),12.5%
NC(=O)C1=C[C@H]2[C@H]3C=C[C@@]2(O)C(=O)O[C@@H]3O1,50.7%,61.8%,48.8%,101%,29.9%,86.6%,50.9%,16.8%,83.5%,75.3%,38.2%,64.2%,36.9%,40.3%,21.6%,18.4%,91.6%,84.9%
CN(C)CCS(=O)(=O)Nc1cc(-c2ccc3ncnc(Nc4ccc(F)c(Cl)c4)c3c2)cnc1Cl,-29.1% (active),-39.9% (active),13.7%,-22.4% (active),19.3%,-42.7% (active),-23.7% (active),-87% (active),-7.53% (active),14.9%,-27% (active),-17.9% (active),-47.6% (active),-22.7% (active),8.88% (active),-21.5% (active),-83.7% (active),-56.3% (active)
COc1ccc(Cn2cc(COc3ccc4c5ccnc(C)c5n(CCCc5ccccc5)c4c3)nn2)cc1,-29% (active),-3.72% (active),61.9%,111%,70.2%,95.3%,75.3%,76%,77.8%,67%,61.8%,67.5%,63.2%,65.5%,47.7%,51.5%,83%,59.7%
Cc1ccc(NC(=O)CN2CCOCC2)cc1Cl,82.3%,93.3%,92%,99.9%,94.7%,90.1%,107%,104%,98.7%,103%,88.7%,77%,100%,98.5%,91.8%,80.5%,96.8%,103%
CC(Cl)(CCl)CS(=O)(=O)c1ccc(Cl)cc1 (stereo unspecified),96.2%,99.8%,97.4%,113%,111%,102%,115%,110%,97.3%,110%,113%,105%,108%,103%,99.8%,103%,104%,108%
